# Laboratory results published in PubChem BioAssay AID1851 (National Center for Advancing Translational Sciences (NCATS), 2009).
# Where “and” joins values, the source holds several entries; their conditions need not be identical. Equal values may be shown once. Out of some 16,000 compounds screened, about 4,000 (25%) were called active. Inconclusive results (about 26%) are left out. The call rests on the fitted dose curve; in most records, active means well fitted curve in the direction sought with a large enough effect; inconclusive means small, poorly fitted or top-dose-only effect, or effect the other way; inactive means no such curve, though single readings can be large or run the other way. Only a sample is shown. More than one record can exist for a structure, and the calls need not agree.
# Target: Cytochrome P450 2C9 (Homo sapiens) (UniProt P11712)
# Sequence (P11712 whole entry, looked up): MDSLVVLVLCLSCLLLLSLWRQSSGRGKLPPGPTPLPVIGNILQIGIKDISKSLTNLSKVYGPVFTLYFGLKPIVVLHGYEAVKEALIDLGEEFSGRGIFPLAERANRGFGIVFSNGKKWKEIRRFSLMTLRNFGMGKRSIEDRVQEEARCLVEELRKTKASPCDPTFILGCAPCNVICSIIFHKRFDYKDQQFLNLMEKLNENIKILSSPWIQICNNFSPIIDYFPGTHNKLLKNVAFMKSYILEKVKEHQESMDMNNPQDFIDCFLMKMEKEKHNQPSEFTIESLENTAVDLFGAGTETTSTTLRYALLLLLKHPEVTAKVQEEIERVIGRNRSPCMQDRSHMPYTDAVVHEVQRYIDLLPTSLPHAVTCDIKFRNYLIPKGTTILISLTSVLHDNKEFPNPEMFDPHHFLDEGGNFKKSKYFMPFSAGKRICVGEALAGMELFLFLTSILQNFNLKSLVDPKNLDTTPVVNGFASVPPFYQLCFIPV
# Assay: Cytochrome panel assay with activity outcomes
# Conditions: recombinant CYP, pro-luciferin dealkylation, luminescence, p450-cyp2c9; series mostly up to 57.1 µM; activity, negative = inhibition: at the top concentration
# On the % scale 0 is the no-effect control and ±100 the full control effect.
SMILES,"activity, negative = inhibition",AC50
Cc1cnc(CNc2cc(-c3ccccc3CN(C)C)ncn2)cn1,10.9% [at 2.29 µM] (inactive),
c1ccc(-c2nc(CSc3n[nH]c(-c4cccs4)n3)cs2)cc1,,20 µM (active)
N[C@H](Cc1ccc(Cl)cc1)C(=O)O,23.1% (inactive),
COc1ccccc1CNc1ncncc1-c1cccc(NS(C)(=O)=O)c1,-27.7% [at 2.29 µM] (inactive),
O=C(c1csnn1)N1CCC2(CCCN(c3ccc(-c4ccccc4)cc3)C2)CC1,,inactive
CCCCOc1ccccc1C1CC(=O)NC2=C1C(=O)CCC2 (stereo not given),,17.8 µM (active)
COc1cccc(Cn2c(=O)c(CCc3ccccc3)nc3cnc(N(C)C)nc32)c1,,10 µM (active)
O=[N+]([O-])c1ccc2ncccc2c1CCc1c([N+](=O)[O-])ccc2ncccc12,13% [at 11.4 µM] (inactive),
Cc1ccccc1N1CCN(C(=O)c2ccccc2NC(=O)/C=C\C(=O)O)CC1,,14.1 µM (active)
CC(C)(C)c1cc2cccnc2n1Cc1cccc(F)c1,-28% (inactive),
O=C(c1ccncc1)N1CCC2(CC1)CCN(c1ccccc1)CC2,,10 µM (active)
O=C(O)[C@H](CCc1ccccc1)N1C(=O)c2ccccc2C1=O,-7.78% [at 11.4 µM] (inactive),
C[C@@]1(C(NC(=O)Cc2ccc(C(F)(F)F)cc2)c2ccc(-c3ccccc3)cc2)C[C@H]1C1CCCCC1 (stereo not given in full),13.5% (inactive),
CC(C)NC[C@@H](O)COc1ccc(CCOCC2CC2)cc1,,inactive and 631 nM (active)
CC(=O)NC1(c2cccc(F)c2)CCN(CC(=O)NC(C)C)CC1,-0.525% (inactive),
O=C1NC(c2ccccc2)=NC1(NS(=O)(=O)c1ccccc1)C(F)(F)F (stereo not given),-1.05% (inactive),
CC1CCN(c2ccc(S(=O)(=O)Nc3cc(C(=O)O)cc(C(=O)O)c3)cc2[N+](=O)[O-])CC1,,14.1 µM (active)
O=C(O)C1CC2(C1)CC(C(=O)O)C2 (stereo not given),-3% [at 11.4 µM] (inactive),
CCOc1cc(/C=C2/C(=N)N3C=CSC3=NC2=O)ccc1OCCCOc1ccccc1C,,0.631 µM (active)
O=C(Cc1ccccc1)N/N=C\c1ccc(Br)o1,,12.6 µM (active)
COc1ccc(-n2c(=O)c(-c3ccc(F)c(F)c3)nc3cncnc32)cc1,3.26% (inactive),
C#CC[N+](CC)(CC)CC#Cc1cccc(Cl)c1,3.76% (inactive),
O=C(O)c1cccc2cccc(-c3cccc4cccc(C(=O)O)c34)c12,-4.84% [at 11.4 µM] (inactive),
CC(C)(C)CC(=O)NC(=S)N1CCCCCC1,-2.88% (inactive),
COc1ccccc1-c1ccc2ncnc(NCc3cnc(C)cn3)c2c1,-18.5% [at 2.29 µM] (inactive),
Cc1ccc(CC(=O)N2CC(C)OC(C)C2)cc1 (stereo not given),6.48% (inactive),
O=C(O)CC[C@]1(C(=O)O)CCC(=O)c2ccccc21,-1.2% [at 11.4 µM] (inactive),
CC1(C)OC(=O)N(Cc2ccco2)C1(C)O (stereo not given),-21.2% (inactive),

SMILES,"activity, negative = inhibition",AC50
O=C(COc1ccc2ccccc2c1)NNC(=O)Cc1cccc2ccccc12,4.04% (inactive),
c1ccc2c(CN3CCN(Cc4c[nH]c5ccccc45)CC3)c[nH]c2c1,-0.0395% [at 11.4 µM] (inactive),
N#C/C(=C(/O)CN1CCCCC1)c1nc(-c2ccc(Cl)cc2)cs1,0.314% (inactive),
CN(C)c1ccc2nc3c(C(=O)O)cc(=O)c(O)c-3oc2c1,-29.4% [at 11.4 µM] (inactive),
COc1cccc(C2=NOC(C(=O)NCc3ccccn3)C2)c1 (stereo not given),14.7% (inactive),
O=C(c1csnn1)N1CCC2(CCN(Cc3nccs3)CC2)CC1,2.1% (inactive),
CC(=O)OC[C@@H]1O[C@H](C/C=N\O[C@@H](C)c2cn([C@H](CO)Cc3ccccc3)nn2)C=C[C@@H]1OC(C)=O,8% [at 11.4 µM] (inactive) and -8.02% [at 11.4 µM] (inactive),
Cc1ccc(-c2cc(C(F)F)n3ncc(C(=O)Nc4c(C)nn(Cc5c(Cl)cccc5Cl)c4C)c3n2)cc1,,1 µM (active)
CN(C)c1ccnc(Oc2ccc(Cl)cc2)c1C#N,,20 µM (active)
CCOc1ccc2[nH]c(=O)c(CN(CCc3ccccc3)C(=O)N3CCOCC3)cc2c1,,7.08 µM (active)
COc1cccc(OC)c1C(=O)NC(=S)N1CCN(c2ccc(C(F)(F)F)cc2[N+](=O)[O-])CC1,,0.355 µM (active)
O=S(=O)(c1cccc(-c2nnc(-c3ccc(Br)cc3)o2)c1)N1CCCCCC1,,5.01 µM (active)
CC[C@]1(O)C[C@@H]2CN(CCc3c([nH]c4ccccc34)[C@](C(=O)OC)(c3cc4c(cc3OC)N(C)[C@H]3[C@](O)(C(=O)OC)[C@@H](C(=O)OC)[C@@]5(CC)C=CCN6CC[C@@]43[C@@H]65)C2)C1,-6.34% (inactive),
c1cncc(-c2cncnc2-n2ccnc2)c1,8.83% [at 2.29 µM] (inactive),
CCCCCCCCCCCC1=C(O)C(=O)C=C(O)C1=O,,inactive
CO[C@@]12C[C@@H](COC(=O)c3cncc(Br)c3)CN(C)[C@H]1Cc1cn(C)c3cccc2c13,,inactive
Cc1ccc(OCC(=O)NNC(=O)CCC(=O)Nc2ccc(C)cc2C)cc1,33.9% (inactive),
Cn1c(=O)n2n(c1=O)[C@H]1[C@H](O)[C@H]3O[C@@H]3/C(=N/OC[C@@H](O)COCc3ccco3)[C@@H]1CC2,-4.5% [at 11.4 µM] (inactive),
Cc1sc(NC(=O)c2ccco2)c(C(c2cccnc2)N2CCCC2)c1C (stereo not given),,2.51 µM (active)
Cc1cc(OCC(F)(F)C(F)(F)C(F)(F)C(F)(F)C(F)(F)C(F)F)nc(N)n1,,12.6 µM (active)
COC(=O)N1CCC2(CCN(C(=O)Nc3cccc(F)c3)CC2)CC1,-13% (inactive),
Cc1ccccc1OCC(=O)Nc1ccc(N2CCN(C(=O)C(C)C)CC2)c(Cl)c1,,3.98 µM (active)
COc1cccc(-c2nccc(NCc3ccccc3)n2)c1,-19.2% [at 2.29 µM] (inactive),
CCNc1ncc2nc(-c3ccc(OC)cc3)c(=O)n(CCOC)c2n1,9.61% (inactive),
Nc1c(OCC(=O)O)ccc2cc(S(=O)(=O)O)ccc12,-7.12% [at 11.4 µM] (inactive),
O=C1CC(=Nc2ccccc2)NN1c1ccccc1,,2.82 µM (active)
Cc1ccc(C2CC2C(=O)NN)cc1 (stereo not given),,14.1 µM (active)
